Experimental data as given in PubChem BioAssay AID837 (The Scripps Research Institute Molecular Screening Center, 2007).
Active and inactive are the calls of the source.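 How the source made its calls: active means relative FRET score above 0.01, or acceptor fluorescence over 30% below the sample-well median; inactive means the rest.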

Target: Protein Rev (Human immunodeficiency virus type 1 group M subtype B (isolate WMJ22)) (UniProt P05866)
Test: disruptors of Rev peptide-RRE RNA complex – biochemical, FRET, acceptor and relative FRET calls, confirmation (AID 837);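 further: relative FRET combines rise in Cy5 acceptor with fall in fluorescein donor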
Details: Fl-Rev peptide / Cy5-RRE RNA FRET, 1536-well; at 8 µM

Protein Rev (Human immunodeficiency virus type 1 group M subtype B (isolate WMJ22)), sequence (P05866 whole entry, looked up): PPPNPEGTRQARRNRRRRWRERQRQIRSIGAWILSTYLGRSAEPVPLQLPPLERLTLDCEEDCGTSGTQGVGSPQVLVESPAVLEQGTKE

**Q.** With `CCOc1cc(-c2ccc(N)c(OCC)c2)ccc1N` as the compound, how does the outcome read?
**A.** active; fluoresces like the donor

**Q.** `O=c1[nH]c(Nc2ccc(F)cc2)cc2ccccc12` was tested. Which outcome did it give?
**A.** inactive

**Q.** How did the outcome turn out when `Cc1ccc(Nc2nc(N)nc(CSc3nnnn3-c3ccccc3)n2)cc1` was run?
**A.** inactive

**Q.** Which outcome does the source give for `Cc1ccc(S(=O)(=O)c2c(COC(=O)c3ccc(Cl)cc3)c(-c3ccccc3)nn2C)cc1` here?
**A.** inactive

**Q.** How did the outcome turn out when `N=c1n(CCO)c2ccccc2n1Cc1ccccc1Cl` was run?
**A.** inactive

**Q.** `Cc1ccc(C)n1-c1sccc1C(=O)O` was tested. Which outcome did it give?
**A.** inactive

**Q.** `COc1cccc(-c2cc(C(F)(F)F)nc(N3CCC(C)CC3)n2)c1` was tested. Which outcome did it give?
**A.** inactive

**Q.** Which outcome does the source give for `COC(=O)c1scc(C)c1N/N=C(\C)c1ccc(F)cc1F` here?
**A.** inactive

**Q.** How did the outcome turn out when `CN(C)CCCNC(=O)c1ccc(-c2nc(-c3ccc(Cl)cc3)cs2)cc1` was run?
**A.** inactive

**Q.** `CC(C)C(C(=O)O)N1C(=O)/C(=C/C=C/c2ccco2)SC1=S` (stereo not given) was tested. Which outcome did it give?
**A.** inactive; quenches the donor

**Q.** How did the outcome turn out when `COC(CNc1cc(=O)oc2ccccc12)OC` was run?
**A.** inactive

**Q.** For `OC(COc1ccc(C2C=CCC2)cc1)CN1CCCCC1` (stereo not given), which outcome is on record?
**A.** inactive

**Q.** With `C[n+]1c2n(c3ccccc31)N=C(c1ccc(Br)cc1)CS2` as the compound, how does the outcome read?
**A.** inactive

**Q.** With `CC(C(=O)O)N1C(=O)/C(=C/C=C/c2ccco2)SC1=S` (stereo not given) as the compound, how does the outcome read?
**A.** inactive; quenches the donor

**Q.** Which outcome does the source give for `CCN(CC)CCOc1cc2c(nn1)Oc1ccccc1N2C` here?
**A.** inactive

**Q.** `CCOC(=O)c1cnc(SC)nc1Sc1ccccc1Cl` was tested. Which outcome did it give?
**A.** inactive

**Q.** How did the outcome turn out when `CN(CC(O)COc1ccc(OCC(O)CN(C)C2CCCCC2)cc1)C1CCCCC1` (stereo not given) was run?
**A.** inactive

**Q.** For `COc1ccc(Nc2nc(N3CCCCC3)c3ccccc3n2)cc1`, which outcome is on record?
**A.** inactive

**Q.** For `CN(C)CC(O)COc1ccc(C(C)(C)c2ccc(OCC(O)CN(C)C)cc2)cc1` (stereo not given), which outcome is on record?
**A.** inactive

**Q.** How did the outcome turn out when `CCCCCCCCNc1ncnc2ccccc12` was run?
**A.** inactive
